Rows were chosen to be rich in hits. Some 0.92% of all compounds tested hit in one or more screens of this group.
WRN helicase inh: qHTS for Inhibitors of WRN Helicase; Bifunctional 3'-5' exonuclease/ATP-dependent helicase WRN (Homo sapiens), Q14191; WRN helicase unwinding, fluorescent forked duplex, kinetic; Potency, µM (series often up to 114 µM), inactives show at the top dose activity change, negative = inhibition, actives largely listed as inhibitors; 360,000 tested, 0.46% active; note: nearly all actives have a fitted effect of over 55% in size
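Fluorescence dequenching readout, ex 525 nm/em 598 nm, kinetic mode: forked duplex DNA (100 nM final) with adjacent fluorophore and quencher unwound by WRN (20 nM final) with 2 mM ATP. Compound preincubation 15 min, room temperature.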
L3MBTL1 inh: qHTS Assay for the Inhibitors of L3MBTL1. AlphaScreen L3MBTL1–H3K9me1 peptide binding. Potency, µM (series often up to 57.1 µM), inactives show at the top dose activity, negative = inhibition, usual class: inhibitors. 230,000 tested, 0.66% active; note: nearly all actives have a fitted effect of over 60% in size
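L3MBTL1 50 nM + b-AHA-H3(1-15)K9me1 75 nM, 30 min RT; compound added, 30 min RT; streptavidin donor/Ni-chelate acceptor beads 10 ug/mL each final, 30 min RT dark; AlphaScreen read.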
RECQ1 inh-1: qHTS Assay for Inhibitors of RecQ-Like Dna Helicase 1 (RECQ1); ATP-dependent DNA helicase Q1 (Homo sapiens), P46063; RECQ1 DNA unwinding, red fluorescence kinetic read; Potency, µM (top dose mostly 57.3 µM), for inactives: top-dose activity, negative = inhibition, hits mostly inhibitors; 240,000 tested, 0.54% active; AID 2549, 2010;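 note: plate controls were vehicle for no effect and no enzyme for full effect; nearly all actives have a fitted effect of over 30% in size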
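50 nM RECQ1T1 preincubated 15 min with compound in Tris pH 8.0 buffer with MgCl2, DTT, Tween-20 and 2.5 ug/ml poly(dI-dC); started with 200 nM TAMRA/BHQ-2 forked duplex and 2 mM ATP. Unwinding read as fluorescence (525/598 nm), two reads 2 h apart.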
BLM inh: qHTS Assay for Inhibitors of Bloom's syndrome helicase (BLM) | RecQ-like DNA helicase BLM (Homo sapiens), P54132 | recombinant BLM DNA unwinding, fluorescence dequenching | Potency, µM (titrated, usually from 56.1 µM), for the others: at the highest dose activity change, negative = inhibition, usual class: inhibitors | 350,000 tested, 0.2% active | AID 2528, 2010;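 note: plate controls were vehicle for no effect and no enzyme for full effect; nearly all actives have a fitted effect of over 35% in size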
APE1 inh-1: qHTS Assay for Inhibitors of the Human Apurinic/apyrimidinic Endonuclease 1 (APE1); Potency, µM (doses to about 65.8 µM), for the others: top-dose activity change, negative = inhibition, hits mostly inhibitors; DNA repair nuclease/redox regulator APEX1 (Homo sapiens), P27695; 350,000 tested, 0.35% active; recombinant APE1, TAMRA/BHQ-2 abasic DNA cleavage fluorescence;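 note: plate controls were vehicle for no effect and reference inhibitor for full effect; nearly all actives have a fitted effect of over 55% in size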
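Step 1: APE1 (0.75 nM) with compound, 15 min RT. Step 2: add 50 nM fluorophore/quencher THF duplex. Step 3: three fluorescence reads 60 s apart (525/598 nm); read 3 minus read 1 = reaction progress.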
APE1 dye cs: Counterscreen for APE1 Inhibitors: Fluorescent Dye Displacement Assay; shares compounds with APE1 inh-1; DNA fluorescent dye displacement counterscreen, fluorescence; Potency, µM (top dose mostly 28.5 µM), without a hit: top-dose activity change, negative = inhibition, usual class: inhibitors; 480 tested, 7% active;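 note: loss of thiazole orange fluorescence as the dye is displaced from duplex DNA; 0% = ThO with dsDNA and no compound and -100% = ThO without dsDNA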
Endo IV inh: Counterscreen for APE1 Inhibitors: qHTS Assay for Inhibitors of Endonuclease IV; AID 2565, 2010; 560 tested, 4% active; E. coli Endo IV, fluorogenic AP-site DNA cleavage; shares compounds with APE1 inh-1; Potency, µM (highest dose often 27.1 µM), for the others: at the highest dose activity change, negative = inhibition, hits mostly inhibitors;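 note: plate controls were uninhibited enzyme wells for no effect and no enzyme buffer wells for full effect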
APE1 inh-2: Confirmation qHTS Assay for Inhibitors of the Human Apurinic/apyrimidinic Endonuclease 1 (APE1). Potency, µM (top dose mostly 57.1 µM), without a hit: at the top dose activity change, negative = inhibition, actives largely listed as inhibitors. shares compounds with APE1 inh-1. 750 tested, 44% active. AID 2572, 2010. purified APE1, fluorogenic abasic-site DNA cleavage; note: nearly all actives have a fitted effect of over 30% in size
APE1 FP: qHTS FP-Based Assay for Inhibitors of the Human Apurinic/apyrimidinic Endonuclease 1 (APE1) | shares compounds with APE1 inh-1 | APE1 binding to TAMRA-labelled double-stranded DNA, fluorescence polarization displacement | Potency, µM (titrated, usually from 28.5 µM), for the others: at the highest dose activity, negative = inhibition, most hits filed as inhibitors | 480 tested, 7% active | AID 2573, 2010
RECQ1 conf: Confirmation qHTS Assay for Inhibitors of RecQ-Like Dna Helicase 1 (RECQ1); shares compounds with RECQ1 inh-1; RECQ1 helicase DNA unwinding, fluorescence; Potency, µM (titrated, usually from 229 µM), inactives show at the top dose activity change, negative = inhibition, usual class: inhibitors; 610 tested, 28% active; AID 2708, 2010; note: nearly all actives have a fitted effect of over 45% in size
ADP FP counter: Counterscreen for RECQ1 Inhibitors: ADP Fluorescence Polarization Displacement Assay; ADP fluorescence polarization displacement counterscreen; AID 2711, 2010; 530 tested, 27% active; Potency, µM (doses to about 228 µM), for the others: top-dose activity change, negative = inhibition, actives largely listed as inhibitors; shares compounds with RECQ1 inh-1; note: nearly all actives have a fitted effect of over 45% in size
RECQ1 inh-2: Confirmation qHTS Assay for Inhibitors of RecQ-Like Dna Helicase 1 (RECQ1) - Round 2 Cherry Picks. shares compounds with RECQ1 inh-1. recombinant RECQ1 DNA unwinding, red fluorescence. Potency, µM (titrated, usually from 119 µM), for the others: at the highest dose activity, negative = inhibition, actives largely listed as inhibitors. 1,100 tested, 15% active; note: nearly all actives have a fitted effect of over 50% in size
* hit, by the source's call; [ ] = another dose, or the depositor's remark. Calls come from the whole dose curve; as a rule, active = well fitted curve in the direction sought with a large enough effect; inconclusive = small, poorly fitted or top-dose-only effect, or another doubt; inactive = no such curve, though single readings can be large; an effect the other way counts as inactive or inconclusive. Unless noted, % is set by controls: 0 for no effect and ±100 for the full control effect; potency is the fitted concentration of half-maximal effect.

How did C=C(CO)C1Cc2cc(C(C)=O)ccc2O1 (stereo unspecified) do in these assays?
WRN helicase inh: -33%; RECQ1 inh-1: inconclusive; BLM inh: -7%; APE1 inh-1: 20µM*; APE1 dye cs: 2%; Endo IV inh: 8%; APE1 inh-2: 10µM*; APE1 FP: -37%; RECQ1 inh-2: inconclusive

What do the screens show for `C#C[C@]1(O)CC[C@H]2[C@H]3[C@H](CC[C@@]21C)C1=C(CC(=O)CC1)C[C@@H]3C`?
BLM inh: -8%

Results for CCOC(=O)Cc1ccc(NC(=O)Nc2nnc(N3CCCCC3C)s2)cc1 (stereo unspecified) ?
BLM inh: -8%

Results for Cc1nn(-c2ccccc2)c(C)c1S(=O)(=O)O ?
WRN helicase inh: 4%; L3MBTL1 inh: -7%; RECQ1 inh-1: 7%; BLM inh: -6%; APE1 inh-1: -1%; APE1 inh-2: inconclusive

How did COC(=O)Nc1ccc(S(=O)(=O)N2CCCC(C(=O)N3CC(C)OC(C)C3)C2)cc1 (stereo unspecified) do in these assays?
WRN helicase inh: 0%; L3MBTL1 inh: -3%; RECQ1 inh-1: -13%; BLM inh: -6%; APE1 inh-1: -3%; RECQ1 conf: -2%; ADP FP counter: 12%

Results for O=C1CCCC2=C1C(c1ccc(O)c(O)c1)Nc1ccc3ncccc3c12 (stereo unspecified) ?
WRN helicase inh: inconclusive; L3MBTL1 inh: inconclusive; RECQ1 inh-1: inconclusive; BLM inh: inconclusive; APE1 inh-1: 14µM*; APE1 dye cs: inconclusive; Endo IV inh: 17%; APE1 inh-2: inconclusive; APE1 FP: -2%; RECQ1 inh-2: inconclusive

What do the screens show for `COc1cc(N(C)C)cc(CN(C)CCc2ccc([N+](=O)[O-])cc2)c1O`?
RECQ1 inh-1: 10µM*; BLM inh: 14µM*; APE1 inh-1: 3.2µM*; APE1 dye cs: 0%[57.1 µM]; Endo IV inh: 3%[57.1 µM]; APE1 inh-2: inconclusive; APE1 FP: -9%[57.1 µM]; RECQ1 conf: 100µM*; ADP FP counter: inconclusive; RECQ1 inh-2: 50µM*

What do the screens show for `O=C(CSc1nnc(SCc2ccc(Cl)cc2)s1)N/N=C/c1c[nH]c2ccccc12`?
WRN helicase inh: inconclusive; L3MBTL1 inh: -15%; RECQ1 inh-1: inactive; BLM inh: inconclusive; APE1 inh-1: 0%; APE1 inh-2: -21%

How did CCN1C(=O)/C(=C\c2ccc(-c3cccc(C(=O)OC)c3)o2)SC1=Nc1ccc(C(=O)O)cc1 do in these assays?
L3MBTL1 inh: -11%; BLM inh: -9%; APE1 inh-1: inconclusive

How did COc1ccc(-c2nnc3n2N=C(c2cc(OC)ccc2OC)CS3)cc1 do in these assays?
RECQ1 inh-1: -1%; BLM inh: 1%; APE1 inh-1: -5%

How did O=C(CSc1nc2ccccc2[nH]1)N1c2ccccc2Sc2ccccc21 do in these assays?
WRN helicase inh: -14%; L3MBTL1 inh: -1%; RECQ1 inh-1: inconclusive; BLM inh: -7%; APE1 inh-1: inconclusive; RECQ1 inh-2: inconclusive

What do the screens show for `O=C(C=Cc1ccccc1)Nc1ccccc1`?
WRN helicase inh: -24%

Results for CC[C@]1(c2ccccc2)NC(=O)NC1=O ?
RECQ1 inh-1: 1%; BLM inh: 1%; APE1 inh-1: 10%

How did O=c1ccc2[n+]([O-])c3ccc(O)cc3oc-2c1 do in these assays?
WRN helicase inh: inactive; L3MBTL1 inh: 3.2µM*; RECQ1 inh-1: 16µM*; APE1 inh-1: 25µM*; APE1 dye cs: 14%; Endo IV inh: inconclusive; APE1 inh-2: 13µM*; APE1 FP: 0.018µM*

How did N#C/C(=C\c1ccc(O)c(O)c1)C(=O)N1CCCC1 do in these assays?
WRN helicase inh: 2%[11.6 µM]; L3MBTL1 inh: -2%; RECQ1 inh-1: 2%; BLM inh: -9%; APE1 inh-1: -11%

From PubChem BioAssay
